Assay outcomes from PubChem BioAssay.
Rows were chosen to be rich in hits. Some 8.8% of all compounds tested hit in one or more screens of this group.
ALDH1A1 inh = inhibitors of human aldehyde dehydrogenase 1A1; P00352; Purified ALDH1A1, NADH fluorescence, propionaldehyde substrate; Potency, µM (series often up to 75.3 µM), without a hit: at the highest dose activity, negative = inhibition, most hits filed as inhibitors; hit rate 7.3% among 220,000;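 note: plate controls were no enzyme wells and a reference inhibitor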
HttQ103 aggreg = mutant huntingtin aggregation inhibition. PC12 HttQ103-GFP aggregates, Acumen cytometry, 40 h. Potency, µM (doses to about 46.1 µM), for the others: top-dose activity change, negative = inhibition, most hits filed as inhibitors. hit rate 1.1% among 220,000; active = well fitted curve in the direction sought with a large enough effect; inconclusive = small, poorly fitted or top-dose-only effect, or another doubt; inactive = no such curve, though single readings can be large; an effect the other way counts as inactive or inconclusive; note: % is set by controls: 0 for no effect and ±100 for the full control effect; nearly all actives have a fitted effect of over 60% in size
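Multiplexed with ATP-based cell death, this channel scores GFP aggregates in PC12 cells expressing inducible HTTex1-Q103-GFP. Induction used 100 nM tebufenozide; compounds were tested in concentration series.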
HPGD block = HPGD (human) dehydrogenase inhibition; purified HPGD, NADH fluorescence kinetic, PGE2 substrate; Potency, µM, without a hit: top-dose activity change, negative = inhibition, most hits filed as inhibitors; P15428; hit rate 4.3% among 150,000; note: % is set by controls: 0 for no effect and ±100 for the full control effect
Target sequence (P15428 whole entry, looked up): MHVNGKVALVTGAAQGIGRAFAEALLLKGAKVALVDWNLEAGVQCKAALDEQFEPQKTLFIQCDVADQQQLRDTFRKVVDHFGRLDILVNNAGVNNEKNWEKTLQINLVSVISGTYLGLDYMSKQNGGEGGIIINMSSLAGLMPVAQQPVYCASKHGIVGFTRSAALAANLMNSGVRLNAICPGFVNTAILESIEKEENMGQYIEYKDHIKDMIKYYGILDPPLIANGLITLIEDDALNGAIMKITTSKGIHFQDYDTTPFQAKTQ
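NADH formation kinetics: reaction with 30 uM PGE2 and 1 mM NAD+ (final), 20 nM enzyme, Tris-HCl pH 8 with Tween 20, after 15 min compound preincubation at room temperature. Fluorescence change, last versus first of five reads.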
HTT cytoprotect = Huntington cell model cytoprotection by ATP luminescence. PC12 HTT-Q103 induced, cytoprotection, ATP luminescence, 40 h. Potency, µM (titrated, usually from 56.4 µM), for inactives: cytoprotection (ATP increase), hits mostly activators. hit rate 0.14% among 230,000. AID 1471; active = well fitted curve in the direction sought with a large enough effect; inconclusive = small, poorly fitted or top-dose-only effect, or another doubt; inactive = no such curve, though single readings can be large; an effect the other way counts as inactive or inconclusive; note: % of control where 0% means no effect; nearly all actives have a fitted effect of over 45% in size
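Stable PC12 Q103-GFP cells in serum-supplemented, phenol red-free DMEM; induction by tebufenozide at 100 nM final; compound dose series; cell viability quantified luminescently from ATP.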
LMNA splice mod = LMNA splicing modulation | HeLa LMNA splicing GFP/RFP minigene ratio, 48 h | Potency, µM (top dose mostly 46.1 µM), without a hit: at the top dose ratio change, negative = inhibition, most hits filed as inhibitors | hit rate 0.01% among 200,000; active = well fitted inhibition curve with a large enough effect in the signal ratio, with a control signal flat, not every such curve was filed as active; inconclusive = small, poorly fitted or top-dose-only effect, or effect the other way, or a change in a side signal; the % refers to the signal ratio; note: % is set by controls: 0 for no effect and ±100 for the full control effect
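S3 HeLa cells stably expressing lamin A-EGFP splicing minigene plus DsRed2, 600 cells/well, 48 h compound exposure at 37C. Laser-scanning cytometry; analysed as GFP (500-530 nm)/RFP (575-640 nm) total intensity ratio; 0.5% DMSO vehicle.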
The depositor's hits bear a star; ? = inconclusive; . = no result given; [ ] = remark or other dose. Unless noted, calls come from the whole dose curve; as a rule, active = well fitted inhibition curve with a large enough effect (not every such curve was filed as active); inconclusive = small, poorly fitted or top-dose-only effect, or another doubt; inactive = no such curve, though single readings can be large or run the other way. Potency is the fitted concentration of half-maximal effect.

SMILES	ALDH1A1 inh	HttQ103 aggreg	HPGD block	HTT cytoprotect	LMNA splice mod
COc1ccc(CCNc2oc(COc3ccccc3F)nc2C#N)cc1	?	-13%	18µM*	-2%[10 µM]	-10%
COc1ccc(/C=C2\SC(=S)N(CC3CCCO3)C2=O)cc1 (configuration not stated)	.	1%[9.22 µM]	.	17%[10 µM]	.
CC(C)=NNc1cc([N+](=O)[O-])cc2c1C(=O)N(C)S2=O (configuration not stated)	-4%	8%	.	-26%	-1%[46 µM]
COc1ccc(C2=NN(CCC(=O)NCCc3ccccc3)C(=O)CC2)cc1	.	.	.	.	8%[46 µM]
COc1ccc(NC(=O)Cn2c(SCc3ccc(C)cc3)nc3cccnc32)cc1OC	.	.	.	.	-7%[46 µM]
O=C(Cc1cccs1)N1CCN(c2cccc(Cl)c2)CC1	6%	-19%[9.22 µM]	.	31%[10 µM]	19%[46 µM]
O=C(NCCc1ccccc1)c1cc2sccc2n1Cc1ccccc1	?	-1%	16µM*	0%	11%
Cc1ccc(SCCC(=O)OC(C(=O)NC(N)=O)C(C)C)cc1 (configuration not stated)	4%	20%	.	-32%	.
O=C(CCNc1ccc(F)cc1)c1cccc([N+](=O)[O-])c1	0.22µM*	-14%	4%	5%[10 µM]	-19%
Cc1cc(SCC(=O)c2cc3ccccc3o2)nc2ccccc12	28µM*	-13%	35µM*	-40%	3%
C=CCNc1nc2c3ccccc3n(C(C)=O)c2s1	28µM*	?	-3%	-5%[0.074 µM]	8%
O=C(NCc1ccco1)C1CCN(C(=O)c2cc3sccc3n2Cc2ccc(F)cc2)CC1	4.5µM*	?	-14%	-50%	?
CCN(CC)Cc1nc2c(c(=O)[nH]1)C1(CCCCC1)Cc1ccccc1-2	25µM*	14%	-2%	11%[10 µM]	-8%
O=C(CSc1nnc(-c2ccco2)n1Cc1ccccc1)c1ccc(F)cc1	4µM*	-5%	25µM*	-9%	1%
O=C1N=C(N2CCOCC2)SC1=C1CCCCC1	2µM*	-2%	-29%	12%	?
COC(=O)c1c(NC(=O)C2CCCO2)sc2c1CCC2 (configuration not stated)	14µM*	-17%	-24%	6%	16%
CCOC(=O)CSc1nc2c(sc3ccccc32)c(=O)n1Cc1ccc(OC)cc1	.	.	.	.	11%[46 µM]
COc1ccccc1C(=O)NC(=S)Nc1ccc(N2CCOCC2)c(Cl)c1	11µM*	-7%	.	-34%	.
Cn1c(N)c(C(=O)COC(=O)c2cccs2)c(=O)n(C)c1=O	14µM*	-19%	-11%	18%[10 µM]	7%
O=C(COC(=O)C12CC3CC(CC(C3)C1)C2)NC12CC3CC(CC(C3)C1)C2	14µM*	15%	-26%	-3%	22%[0.0737 µM]
COc1ccc(-c2cn3nc(N4CCCC(C(=O)Nc5ccccc5F)C4)sc3n2)cc1 (configuration not stated)	.	.	.	.	-12%[46 µM]
COC(=O)c1ccccc1NC(=S)NC(=O)c1cccc2ccccc12	10µM*	-7%	-24%	-39%	4%
Cc1ccc(N=C2C(=S)N(c3ccc(C)cc3)C(=N)N2/N=C/c2ccc(Cl)cc2)cc1	?	-17%	35µM*	24%[10 µM]	-12%
CN=c1scc(C)n1/N=C/c1ccc(O)cc1	1%	-5%	-17%	-82%	?
CC(CCc1ccccc1)NC(=O)C1CCN(c2nnc(-n3cccc3)s2)CC1 (configuration not stated)	-5%	-17%	-11%	-11%	?
O=C1COc2ccc(-c3csc(NCC4CCCO4)n3)cc2N1 (configuration not stated)	6%	-7%	-14%	-11%	-1%
O=C(Nc1ccccc1)Nc1cccc(C(F)(F)F)c1	-2%	22µM*	.	-80%	.
COc1ccc(N2CCN(C(=O)c3cccc(Br)c3)CC2)c([N+](=O)[O-])c1	?	-29%	.	9%[10 µM]	?
Cc1cccc(N(CC(=O)N2CCCC2)S(=O)(=O)c2ccccc2)c1C	-2%	1%	-13%	-6%	6%
Cn1c2ccccc2c(=O)c2c(=O)n(Cc3ccccc3)c(-c3ccc(F)cc3)nc21	.	9%[9.22 µM]	.	9%[10 µM]	.
